Assay results from PubChem BioAssay (NCATS).
Records with an inconclusive call do not appear. Where a call stands in place of a potency, no number is given. Values without a mark were called inactive. Active and inactive are the calls of the source. Calls follow the shape of the dose curve; as a rule, active = well fitted inhibition curve with a large enough effect; inconclusive = small, poorly fitted or top-dose-only effect; inactive = no such curve, though single readings can be large or run the other way.
Potency is read from the fitted curve at half-maximal effect.

Assay: Primary fluorescence-based thiol-reactive (MSTI) qHTS assay for identification of artifact compounds. (AID 1845221); also: nearly all actives have a fitted effect of over 65% in size;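 as to activity change, negative = thiol reactive: thiol-reactive compounds lower the probe fluorescence signal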
Settings: MSTI thiol-reactivity probe, 1 h; series mostly up to 53.8 µM
Description: PI: Alexander Tropsha Ph.D.
UNC Eshelman School of Pharmacy
University of North Carolina, Chapel Hill, North Carolina
Hits from high-throughput screening (HTS) of chemical libraries are often false positives due to their interference with the assay detection technology. In response to this problem, we generated the largest publicly available library of chemical liabilities and developed a free webtool to predict HTS artifacts, both of which are described herein. More specifically, we generated, curated, and integrated HTS datasets for thiol reactivity, redox activity, and luciferase (firefly and nano) activity. Using these curated datasets, we developed and validated several Quantitative Structure-Interference Relationship (QSIR) models to predict nuisance behavior. […] These models were employed for virtual profiling of the National Center for Advancing Translational Science's (NCATS) in-house library, and 256 compounds for each assay were selected for the experimental validation of nuisance behavior. The BA for these external predictions ranged from 58 to 78% for compounds within the applicability domains of the models. […] The models developed in this study, along with aggregation models previously developed by our group (SCAM Detective) were implemented in "Liability Predictor," an online tool which may be used as part of chemical library design or for triaging HTS hits. Both the models and the curated datasets are publicly available at https://liability.mml.unc.edu/.
SEQUENCE No. (e.g., 1, 2, 3, etc.); […] (e.g., Cells, Incubation, Reagent, etc.); VALUE; DESCRIPTION.
1; Reagent; 4 uL; […].
2; Compounds and control; 16 nL; Kalypsis pin tool (Wako USA) equipped with a 1536-well pin head.
4; Detection; Fluorescence, ViewLux microplate reader, 525 nm excitation, 598 nm emission.
NOTES (numbers refer to Sequence numbers above)
1. Assays determining (E)-2-(4-mercaptostyryl)-1,3,3-trimethyl-3H-indol-1-ium (MSTI) reactivity were performed as previously described in the literature with modifications for the quick identification of compounds reacting with thiol. In brief, 4 uL of MSTI or positive control Acetyl-MSTI (final concentrations of 4 uM and 4 uM, respectively) in assay buffer (2% DMSO in 1X PBS pH 7.4) was dispensed into all wells of a 1536-well assay plate (solid-bottom black plate; Greiner Bio One, Monroe, NC).
2. A Wako Pin-tool (Wako Automation, Richmond, VA) was used to transfer 16 nL of compounds (consisting of 7-plates in qHTS format, final concentration range 18.3 nM to 114 uM) or control MLS001163887 (final concentration range 1.22 nM to 40 uM).
3. Plates were centrifuged (121xg, 15 seconds) and incubated for 1 hour at room temperature protected from light.
4. Samples were read for fluorescence (Ex/Em = 525(20)/598(25) nm) on a ViewLux CCD imager (PerkinElmer). Data were normalized to Acetyl-MSTI (0% activity) and MSTI (100% activity) and the resulting percent inhibition data were fitted to a 4-parameter Hill equation using NCATS in-house software.
In the case of `CC(C)CNc1ccnc(NCc2csc(-c3ccccc3)n2)n1`, the Potency is reported as “inactive”. In the case of `Cc1nc2c([nH]1)CCN(C(=O)c1ccc(NC(=O)c3ccccc3-c3ccccc3)cc1)c1ccccc1-2`, the Potency is reported as “inactive”. In the case of `COc1ccc(CCC(=O)Nc2nc3ccc(Cl)cc3s2)cc1OC`, the Potency is reported as “inactive”. With `COc1ccc(-c2cc3nccn3c(Nc3ncccc3C(N)=O)n2)cc1OC` the Potency was “inactive”. With `O=C(CO)N1CCC(c2[nH]nc(-c3ccc(Cl)cc3)c2-c2ccncn2)CC1` the Potency was “inactive”. For `CC(C)(C)c1nc(-c2cccc(NS(=O)(=O)c3c(F)cccc3F)c2F)c(-c2ccnc(N)n2)s1`, the Potency was “inactive”. For `Cc1csc(-c2nnc(Nc3ccc(Oc4ncccc4-c4ccnc(N)n4)cc3)c3ccccc23)c1`, the Potency was “inactive”. With `N#Cc1ccc(Oc2ccc3c(c2)COB3O)cc1` the Potency was “inactive”. In the case of `Cc1ccccc1C(C(=O)NC1CCCCC1)N(C(=O)CNc1ccc(C#N)cc1)c1cccc(F)c1` (stereo not given), the Potency is reported as “inactive”. In the case of `CCc1cccc(CC)c1NC(=O)N1Cc2[nH]nc(NC(=O)c3ccc(N4CCN(C)CC4)cc3)c2C1`, the Potency is reported as “inactive”. In the case of `Cn1cnc(-c2cc3nccc(Oc4ccc(NC(=S)NC(=O)Cc5ccccc5)cc4F)c3s2)c1`, the Potency is reported as “inactive”. In the case of `COC(=O)N1CCN(Cc2cccc(NC(=O)Nc3ccc(C)nc3)c2F)CC1`, the Potency is reported as “inactive”. Work on `Cc1cnc(CNC(=O)c2c(=O)c3ccc(N4CCCN(C)CC4)nc3n3c2sc2ccccc23)cn1` yielded an activity change, negative = thiol reactive of 18.4% [at 11.5 µM]. In the case of `NS(=O)(=O)c1ccc(Nc2nc(OCC3CCCCC3)c3[nH]cnc3n2)cc1`, the Potency is reported as “inactive”. For `CCCCn1c(=O)n(Cc2ccccc2F)c(=O)c2[nH]c(Cc3ccc(NC(C)=O)cc3)nc21`, the Potency was “inactive”. For `NC1(C(=O)N[C@@H](CCO)c2ccc(Cl)cc2)CCN(c2ncnc3[nH]ccc23)CC1`, the Potency was “inactive”. For `CNC(=O)c1ccc2c(C(=Nc3cccc(CN(C)C)c3)c3ccccc3)c(O)[nH]c2c1`, the Potency was “inactive”. In the case of `CC[C@H](CC#N)OC(=O)N[C@@H](C)c1cccc(NC(=O)Nc2ccc(-c3cnco3)c(OC)c2)c1`, the Potency is reported as “inactive”. In the case of `Cc1ccccc1C(=O)c1ccc(Nc2ccc(Br)cc2N)cc1Cl`, the Potency is reported as “inactive”. In the case of `O=C(CCCN1CCN(c2ccc(F)cc2)CC1)NC1c2ccccc2CSc2ccccc21` (stereo not given), the Potency is reported as “inactive”. With `O=C(Nc1ccc(OC(F)(F)F)cc1)c1sccc1NCc1ccnc2ccccc12` the Potency was “inactive”. For `COc1ccc(-c2nc3ccc(C4=NNC(=O)CC4C)cc3[nH]2)cc1` (stereo not given), the Potency was “inactive”. With `CN(C)c1nc(Cc2ccc(NC(=O)c3ccc(C(F)(F)F)cc3)cc2)nc(N(C)C)c1CC(=O)O` the Potency was “inactive”. In the case of `Cc1ccc2c(c1)C(=O)[C@]1(O)CCN(c3ccccc3)C1=N2`, the Potency is reported as “inactive”. For `O=c1[nH]nc(OCCCc2ccc(Cl)cc2)c(NCc2cccnc2)c1Br`, the Potency was “inactive”. With `Nc1ccc(-c2ccc3ncc4ccc(=O)n(-c5cccc(C(F)(F)F)c5)c4c3c2)cn1` the Potency was “inactive”. With `C[C@@H](N)c1ccc(C(=O)Nc2ccnc3[nH]ccc23)cc1` the Potency was “inactive”. With `CC1=C[C@@H]2[C@@H]([C@@H](O)C[C@@]3(C)[C@H]2C[C@@H](C)[C@]3(O)C(=O)CO)[C@@]2(C)Cc3cnn(-c4ccccc4)c3C=C12` the Potency was “inactive”. With `C[C@H](c1ccc(F)cc1CCCC(=O)O)N(c1cc(F)ccc1F)S(=O)(=O)c1ccc(Cl)cc1` the Potency was “inactive”. With `CNc1nc(Nc2ccc(C(=O)N3CCOCC3)cc2OC)ncc1Cl` the Potency was “inactive”. With `CN(C)CCOc1cc(-c2cn[nH]c2)ccc1NC(=O)C1COc2ccccc2O1` (stereo not given) the Potency was “inactive”. In the case of `CNC(=O)c1cc(Oc2ccc(NC(=O)Nc3ccc(Cl)c(C(F)(F)F)c3)c(F)c2)ccn1`, the Potency is reported as “inactive”. In the case of `Clc1ccc(C2(c3ccc(-c4cn[nH]c4)cc3)CCNCC2)cc1`, the Potency is reported as “inactive”. With `Cc1cc2c(cc1C1(c3ccc(C(=O)O)cn3)CC1)C(C)(C)CCC2(C)C` the Potency was “inactive”. For `Cc1cc(-c2ncc(CC(=O)Nc3ccc(-c4cnccn4)cn3)cc2C)ccn1`, the Potency was “inactive”. With `C=CC(=O)Nc1cccc(Sc2nc(Nc3ccc(N4CCN(C)CC4)cc3)ncc2Cl)c1` the Potency was 3.36 µM (active). With `COc1nccc(-c2c(-c3ccc(F)cc3)ncn2C2CCNCC2)n1` the Potency was “inactive”. For `CS(=O)(=O)c1ccc(C2=C(c3ccccc3)C(=O)OC2)cc1`, the Potency was “inactive”. With `CNC(=O)c1c(-c2ccc(F)cc2)oc2cc(N(CCO)S(C)(=O)=O)c(C3CC3)cc12` the Potency was “inactive”. In the case of `COc1cc2nccc(Oc3ccc(NC(=O)Nc4cc(C)on4)c(Cl)c3)c2cc1OC`, the Potency is reported as “inactive”.
